The values below come from PubChem BioAssay (NCI).

A short description of assay [1]: NCI Yeast Anticancer Drug Screen. Data for the rad50 strain (AID 155).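 Further: 0% = growth of vehicle-only cultures of the same strain.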 The settings on record: S. cerevisiae rad50 strain growth inhibition, hits give high values. The procedure, abridged:
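Genetically altered yeast (DNA repair pathway); compound treatment; growth inhibition vs vehicle ctrl.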

Assay [2] can be described thus: NCI Yeast Anticancer Drug Screen. Data for the mec2-1 strain (AID 157). The conditions noted are these: S. cerevisiae mec2-1 strain, hits give high values. The procedure, abridged: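 Vehicle-treated cultures served as reference for growth inhibition of compound-exposed mec2-1 yeast.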
The nature of assay [3]: NCI Yeast Anticancer Drug Screen. Data for the sgs1 mgt1 strain (AID 161).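 Further: 0% = growth of cultures given vehicle only.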 The settings on record: S. cerevisiae sgs1 mgt1 strain, hits give high values. The procedure, abridged:
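Test agents were incubated with a DNA-repair-mutant yeast strain. Growth was then read and compared against vehicle-treated controls.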

Assay [4] is described as follows: NCI Yeast Anticancer Drug Screen. Data for the cln2 rad14 strain (AID 165).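 Further: 0% = growth equal to vehicle treated cultures.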 The conditions noted are these: S. cerevisiae cln2 rad14 strain, hits give high values. The procedure, abridged:
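Each compound was tested on cln2 rad14 yeast. Inhibition of growth was calculated against vehicle-exposed controls.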

A short description of assay [5]: NCI Yeast Anticancer Drug Screen. Data for the bub3 strain (AID 167). The settings on record: S. cerevisiae bub3 mutant strain, hits give high values. The procedure, abridged: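 Yeast carrying a defined mutation is treated with each compound, and growth is compared with that of vehicle-exposed cells to give inhibition.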
The nature of assay [6]: NCI Yeast Anticancer Drug Screen. Data for the mlh1 rad18 strain (AID 175). The settings on record: S. cerevisiae mlh1 rad18 strain growth inhibition, hits give high values. In a few lines:
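Vehicle-treated cultures served as the reference for growth inhibition in a yeast strain carrying DNA damage repair alterations exposed to each compound.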

Setting [7] is: at 5.0 µM (retest, dose inferred, filed as 0.5).
Setting [8] is: at 50.0 µM (retest, dose inferred, filed as 5.0).

This is part of a sample that, as a whole, favours compounds with a hit. Of some 79,000 tested, about 15% had one in any assay. Unmarked numbers belong to inactive results. Active and inactive are the calls of the source. No stated cut-off is given here; in the data, active means growth inhibition above about 70%; inactive means the rest.

`Nc1ccc(C(=O)NN2C(=O)C(Cl)C2c2cc(Br)cc(Br)c2O)cc1` (stereo not given): the growth inhibition in assay [1] (setting [7]) is -3%; in assay [1] (setting [8]), 64%; in assay [1] (at 50.0 µM) it was 96.2% (active); in assay [2] (setting [7]) it was -12%; in assay [2] (setting [8]) it was 80% (active); in assay [2] (at 50.0 µM), 94.2% (active). The growth inhibition in assay [3] (setting [7]) was -3%; in assay [3] (setting [8]), 91% (active); in assay [3] (at 50.0 µM) it was 93.7% (active); in assay [4] (setting [7]), -20%; in assay [4] (setting [8]), 76% (active); in assay [4] (at 50.0 µM) it was 89% (active). Further, the growth inhibition in assay [5] (setting [7]) was 10%; in assay [5] (setting [8]) it was 54%; in assay [5] (at 50.0 µM) it was 98.2% (active); in assay [6] (setting [7]) it was 5%; in assay [6] (setting [8]) it was 85% (active); in assay [6] (at 50.0 µM), 94.7% (active).
Turning to `CC1=NOC(=O)/C1=C/c1ccc(Cl)c(Cl)c1`, the growth inhibition in assay [1] (setting [7]) is -2%; in assay [1] (setting [8]), 70% (active); in assay [1] (at 50.0 µM), 31.9%; in assay [2] (setting [7]), 10%; in assay [2] (setting [8]), 20%; in assay [2] (at 50.0 µM) it was 36.7%. For the same molecule, the growth inhibition in assay [3] (setting [7]) is -11%; in assay [3] (setting [8]) it was 31%; in assay [3] (at 50.0 µM), 52.5%; in assay [4] (setting [7]), 8%; in assay [4] (setting [8]), 61%; in assay [4] (at 50.0 µM), 2.1%. Further, the growth inhibition is -3% in assay [5] (setting [7]); 71% (active) in assay [5] (setting [8]); 33.9% in assay [5] (at 50.0 µM); -10% in assay [6] (setting [7]); 45% in assay [6] (setting [8]); 43.1% in assay [6] (at 50.0 µM).
Consider `COc1cc2c(cc1O)CCN[C@@]21CS[C@H]2c3c(OC(C)=O)c(C)c4c(c3C(COC1=O)N1C2C2c3c(cc(C)c(OC)c3O)CC([C@@H]1O)N2C)OCO4` (stereo not given in full), for which the growth inhibition is 98% (active) in assay [1] (setting [7]); 99% (active) in assay [1] (setting [8]); 92.7% (active) in assay [1] (at 50.0 µM); 99% (active) in assay [2] (setting [7]); 99% (active) in assay [2] (setting [8]); 94% (active) in assay [2] (at 50.0 µM). Also, the growth inhibition is 99% (active) in assay [3] (setting [7]); 99% (active) in assay [3] (setting [8]); 93.4% (active) in assay [3] (at 50.0 µM); 99% (active) in assay [4] (setting [7]); 99% (active) in assay [4] (setting [8]); 91.6% (active) in assay [4] (at 50.0 µM). The growth inhibition was 99% (active) in assay [5] (setting [7]); 99% (active) in assay [5] (setting [8]); 93.2% (active) in assay [5] (at 50.0 µM); 99% (active) in assay [6] (setting [7]); 99% (active) in assay [6] (setting [8]); 92% (active) in assay [6] (at 50.0 µM).
Regarding `O=C1c2cccc(NCCNCCO)c2C(=O)c2cccc(NCCNCCO)c21`, the growth inhibition was 18% in assay [1] (setting [7]); 58% in assay [1] (setting [8]); -10.3% in assay [1] (at 50.0 µM); -8% in assay [2] (setting [7]); -8% in assay [2] (setting [8]); 7% in assay [2] (at 50.0 µM). For the same molecule, the growth inhibition is 17% in assay [3] (setting [7]); 13% in assay [3] (setting [8]); 31% in assay [3] (at 50.0 µM); 24% in assay [4] (setting [7]); 32% in assay [4] (setting [8]); 15.4% in assay [4] (at 50.0 µM). The growth inhibition in assay [5] (setting [7]) is 15%; in assay [5] (setting [8]), 22%; in assay [5] (at 50.0 µM), 45.1%; in assay [6] (setting [7]) it was 8%; in assay [6] (setting [8]) it was 15%; in assay [6] (at 50.0 µM) it was 8.2%.
In the case of `CCc1cc2nc3c(=O)[nH]c(=O)nc-3n(CCN(CCO)CCO)c2cc1CC`, the growth inhibition was 5% in assay [1] (setting [7]); 3% in assay [1] (setting [8]); 41% in assay [1] (at 50.0 µM); 10% in assay [2] (setting [7]); 27% in assay [2] (setting [8]); 30.6% in assay [2] (at 50.0 µM). Further, the growth inhibition was 2% in assay [3] (setting [7]); 15% in assay [3] (setting [8]); 55% in assay [3] (at 50.0 µM); 2% in assay [4] (setting [7]); -6% in assay [4] (setting [8]); 37% in assay [4] (at 50.0 µM). The growth inhibition in assay [5] (setting [7]) is 2%; in assay [5] (setting [8]), -7%; in assay [5] (at 50.0 µM), 18.1%; in assay [6] (setting [7]) it was 2%; in assay [6] (setting [8]), 7%; in assay [6] (at 50.0 µM), 81.9% (active).
Consider `Cc1cccc(-c2csc(N)n2)c1`, for which the growth inhibition in assay [1] (setting [7]) is 0%; in assay [1] (setting [8]), 77% (active); in assay [1] (at 50.0 µM) it was 61.1%; in assay [2] (setting [7]), 3%; in assay [2] (setting [8]), 35%; in assay [2] (at 50.0 µM) it was 41%. In addition, the growth inhibition is 2% in assay [3] (setting [7]); 37% in assay [3] (setting [8]); 78% (active) in assay [3] (at 50.0 µM); -1% in assay [4] (setting [7]); 31% in assay [4] (setting [8]); 39.6% in assay [4] (at 50.0 µM). In addition, the growth inhibition is -1% in assay [5] (setting [7]); 44% in assay [5] (setting [8]); 31.1% in assay [5] (at 50.0 µM); 1% in assay [6] (setting [7]); 63% in assay [6] (setting [8]); 65.2% in assay [6] (at 50.0 µM).
For the molecule `CCOC(=O)C(CC(=O)O)=C(c1ccccc1)c1ccccc1`, the growth inhibition is -10% in assay [1] (setting [7]); -7% in assay [1] (setting [8]); 17.5% in assay [1] (at 50.0 µM); -5% in assay [2] (setting [7]); -8% in assay [2] (setting [8]); 18.5% in assay [2] (at 50.0 µM). Moreover, the growth inhibition in assay [3] (setting [7]) is 3%; in assay [3] (setting [8]), 14%; in assay [3] (at 50.0 µM), 7.9%; in assay [4] (setting [7]), -31%; in assay [4] (setting [8]), 4%; in assay [4] (at 50.0 µM) it was 79.7% (active). For the same molecule, the growth inhibition is 11% in assay [5] (setting [7]); 0% in assay [5] (setting [8]); 25.1% in assay [5] (at 50.0 µM); -10% in assay [6] (setting [7]); 7% in assay [6] (setting [8]); -7.95% in assay [6] (at 50.0 µM).
With `CCOC(=O)C(NS(=O)(=O)c1ccccc1)(C(F)(F)F)P(=O)(OCC(C)C)OCC(C)C` (stereo not given), the growth inhibition in assay [1] (setting [7]) is 4%; in assay [1] (setting [8]), -2%; in assay [1] (at 50.0 µM), 98.5% (active); in assay [2] (setting [7]), 8%; in assay [2] (setting [8]), -2%; in assay [2] (at 50.0 µM), 96.1% (active). The growth inhibition in assay [3] (setting [7]) is -7%; in assay [3] (setting [8]), -3%; in assay [3] (at 50.0 µM) it was 96.2% (active); in assay [4] (setting [7]), 2%; in assay [4] (setting [8]) it was 13%; in assay [4] (at 50.0 µM) it was 97.3% (active). The growth inhibition in assay [5] (setting [7]) was 4%; in assay [5] (setting [8]), 0%; in assay [5] (at 50.0 µM) it was 96.2% (active); in assay [6] (setting [7]), 0%; in assay [6] (setting [8]) it was 17%; in assay [6] (at 50.0 µM) it was 98% (active).
Consider `NCC(=O)N/N=C/c1ccc([N+](=O)[O-])o1`, for which the growth inhibition is 10% in assay [1] (setting [7]); 24% in assay [1] (setting [8]); 5.1% in assay [1] (at 50.0 µM); 4% in assay [2] (setting [7]); 17% in assay [2] (setting [8]); 44.3% in assay [2] (at 50.0 µM). Moreover, the growth inhibition was 0% in assay [3] (setting [7]); 15% in assay [3] (setting [8]); 73.2% (active) in assay [3] (at 50.0 µM); -1% in assay [4] (setting [7]); 5% in assay [4] (setting [8]); 27.6% in assay [4] (at 50.0 µM). For the same molecule, the growth inhibition in assay [5] (setting [7]) was 2%; in assay [5] (setting [8]), 11%; in assay [5] (at 50.0 µM), 37.2%; in assay [6] (setting [7]), 8%; in assay [6] (setting [8]), 30%; in assay [6] (at 50.0 µM) it was 20.4%.
For `COP(=O)(OC)OCC1OC(n2cnc3c(N)ncnc32)C(O)C1O` (stereo not given), the growth inhibition in assay [1] (setting [7]) is -2%; in assay [1] (setting [8]) it was -2%; in assay [1] (at 50.0 µM), 96.5% (active); in assay [2] (setting [7]), 2%; in assay [2] (setting [8]), 2%; in assay [2] (at 50.0 µM), 95.9% (active). Also, the growth inhibition in assay [3] (setting [7]) was 0%; in assay [3] (setting [8]) it was -2%; in assay [3] (at 50.0 µM), 94.5% (active); in assay [4] (setting [7]) it was 4%; in assay [4] (setting [8]), 4%; in assay [4] (at 50.0 µM), 89.7% (active). The growth inhibition in assay [5] (setting [7]) was -1%; in assay [5] (setting [8]) it was -4%; in assay [5] (at 50.0 µM), 96.2% (active); in assay [6] (setting [7]), -3%; in assay [6] (setting [8]) it was -5%; in assay [6] (at 50.0 µM), 97.3% (active).
